From publication PMC5540273 (PLoS ONE, 2017) come the findings set out here.
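Note: KINOMEscan kinase panel screen.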

The test system of the first assay is T1, TAK1.
T1 construct: gene MAP3K7
The conditions noted are these: concentration: 1 μM, replicates: in singlicate; n = 1.
As for `O=C(Nc1n[nH]c2nc(-c3nccs3)c(Br)cc12)C1CCCC1` [SB-742609], the “%Inh” value was 0%.

On to `CC1=C(C(=O)Nc2cc3cn[nH]c3cc2F)C(c2ccc(C(F)(F)F)cc2)CC(=O)N1` (centres unmarked) [GSK429286], for which the “%Inh” value is 0%.

With `CSc1nn2c(=O)cc(N3CCOCC3)nc2n1Cc1cccc(C(F)(F)F)c1C` [GSK2363608], the “%Inh” value was found to be 0%.

As to `Cl.O=C(Nc1cccc(-c2nn3ncccc3c2-c2ccnc(Nc3cccnc3)n2)c1)c1c(F)cccc1F` [GSK312879], the “%Inh” value amounted to 0%.

Take `Cc1ccc(NC(=O)Nc2cccc(Cl)c2)cc1-c1ccc(C(=O)Nc2ccncc2)cc1` [GSK1398468]: the “%Inh” value was 0%.

As for `CC(=O)Nc1nc2cnc(Nc3cc(NC(=O)c4cccc(CCC#N)c4)ccc3C)nc2s1`, the “%Inh” value is 42%.

With `COc1cccc(NC(=O)NC2CCN(c3ccnc(Nc4ccc(F)cc4)n3)C2)c1` (centres unmarked) [GSK1379721], the “%Inh” value was found to be 0%.

As to `CS(=O)(=O)c1ccc(-c2nc3n(c2-c2ccncc2)CCC3)cc1` [SKF-105942], the “%Inh” value is on record as 0%.

As to `CCCc1ccc(S(=O)(=O)NC2CCN(c3ccnc(Nc4ccc(F)cc4)n3)C2)cc1` (centres unmarked) [GSK1379715], the “%Inh” value is recorded as 0%.

Regarding `O=S(=O)(c1ccc(-c2ccnc3[nH]ccc23)cc1)N1CCCC1` [GSK846226], the “%Inh” value was determined as 1%.

`Cc1ccc(NC(=O)Nc2cc(C(C)(C)C)nn2-c2ccccc2)cc1` [GSK1014915]: the “%Inh” value was determined as 0%.

With `CN(C)CCN(C)C(=O)c1cc(-c2ccncc2)c(-c2ccc(Cl)c(O)c2)o1.Cl.Cl` [SB-710397], the “%Inh” value is listed as 0%.

Regarding `O=C(O)COc1ncnc2cc(-c3ccc4[nH]ncc4c3)sc12`, the “%Inh” value came out at 28%.

Take `Cc1cccc(-c2nc(C)cc(Nc3ccncc3)n2)n1` [GSK257997]: the “%Inh” value is recorded as 24%.

As to `O=C(Nc1n[nH]c2nc(-c3nccs3)c(Br)cc12)C1CC1` [SB-742251], the “%Inh” value worked out at 0%.

On to `Nc1nc(-c2nccs2)c(-c2ccnc3ccccc23)s1` [GW693542], for which the “%Inh” value is 0%.

On to `CC(C)(C)c1ccc(C(=O)Nc2cn3cc(-c4cccnc4)ccc3n2)cc1`, for which the “%Inh” value was found to be 11%.

For the molecule `Cn1ccc2ncnc(Oc3ccc(NC(=O)Nc4ccccc4)cc3)c21`, the “%Inh” value worked out at 4%.

In the case of `Cl.c1ccc(-c2n[nH]cc2-c2ccnc(-c3ccc(CN4CCOCC4)cc3)c2)nc1` [GW776245], the “%Inh” value is 0%.

In the case of `COc1cc2ncn(-c3cc(OCC4CCCO4)c(C(N)=O)s3)c2cc1OC` (centres unmarked) [GSK204607], the “%Inh” value is 18%.

Regarding `COc1ccc(C2=C(Nc3cccc(C(=O)O)c3)C(=O)NC2=O)cc1` [SB-390765], the “%Inh” value is 21%.

For `Fc1cc(Cl)ccc1Nc1ccnc2cc(-c3ccc(CN4CCCCC4)o3)ccc12` [GW560116], the “%Inh” value is given as 0%.

As to `O=c1cc(N2CCOCC2)nc2n(Cc3cccc(Cl)c3Cl)ccn12` [GSK2286295], the “%Inh” value came to 5%.

Turning to `O=C(Nc1ccccc1)Nc1cccc(Oc2ccc3nccn3n2)c1`, the “%Inh” value is recorded as 0%.

For the molecule `Nc1ncnc2[nH]c(-c3ccccc3)nc12` [AH5015], the “%Inh” value is 0%.

In the case of `Cc1cccc(-c2nc(-c3ccc(S(C)(=O)=O)cc3)sc2-c2ccnc(NCCc3ccccc3)c2)c1`, the “%Inh” value amounted to 0%.

For `O=C(Nc1n[nH]c2cc(-c3cccc(F)c3F)ccc12)C1CC1` [SB-733894], the “%Inh” value is given as 48%.

`CN1C(=O)C(Nc2ccc(Cl)c(C(=O)O)c2)=C(c2ccc(Cl)cc2)C1=O` [SB-404290]: the “%Inh” value was determined as 0%.

On to `Cn1cncc1-c1ccc2ncnc(Nc3ccc(OCc4ccccc4)cc3)c2c1` [GW320571], for which the “%Inh” value was found to be 0%.

Regarding `Cn1ccc2ncnc(Oc3cccc(C(=O)Nc4ccccc4)c3)c21`, the “%Inh” value was 13%.

Regarding `Fc1cc(Cl)ccc1Nc1ccnc2cc(I)ccc12` [GW551191], the “%Inh” value is reported as 0%.

For `COc1cc2ncnc(Nc3ccc4nc(-c5ccccc5)[nH]c4c3)c2cc1OC.Cl` [GW282450], the “%Inh” value is on record as 23%.

On to `COc1cccc(-c2cc(-c3c[nH]nc3-c3ccccn3)ccn2)c1` [GW680338], for which the “%Inh” value was determined as 0%.

As to `COc1ccc(CNC(=O)NC2CCN(c3ccnc(Nc4cc(OC)c(OC)c(OC)c4)n3)C2)cc1` (centres unmarked) [GSK1379748], the “%Inh” value is recorded as 0%.

In a further assay the test system is TAOK1. The following applies: concentration: 1 μM, replicates: in singlicate; n = 1.
For the molecule `O=C(Nc1n[nH]c2nc(-c3nccs3)c(Br)cc12)C1CCCC1` [SB-742609], the “%Inh” value is listed as 0%.

`CC1=C(C(=O)Nc2cc3cn[nH]c3cc2F)C(c2ccc(C(F)(F)F)cc2)CC(=O)N1` (centres unmarked) [GSK429286]: the “%Inh” value turned out to be 0%.

In the case of `CSc1nn2c(=O)cc(N3CCOCC3)nc2n1Cc1cccc(C(F)(F)F)c1C` [GSK2363608], the “%Inh” value is given as 0%.

On to `Cl.O=C(Nc1cccc(-c2nn3ncccc3c2-c2ccnc(Nc3cccnc3)n2)c1)c1c(F)cccc1F` [GSK312879], for which the “%Inh” value amounted to 5%.

Turning to `Cc1ccc(NC(=O)Nc2cccc(Cl)c2)cc1-c1ccc(C(=O)Nc2ccncc2)cc1` [GSK1398468], the “%Inh” value is on record as 0%.

Take `CC(=O)Nc1nc2cnc(Nc3cc(NC(=O)c4cccc(CCC#N)c4)ccc3C)nc2s1`: the “%Inh” value stood at 0%.

With `COc1cccc(NC(=O)NC2CCN(c3ccnc(Nc4ccc(F)cc4)n3)C2)c1` (centres unmarked) [GSK1379721], the “%Inh” value is given as 0%.

For the molecule `CS(=O)(=O)c1ccc(-c2nc3n(c2-c2ccncc2)CCC3)cc1` [SKF-105942], the “%Inh” value stood at 0%.

Consider `CCCc1ccc(S(=O)(=O)NC2CCN(c3ccnc(Nc4ccc(F)cc4)n3)C2)cc1` (centres unmarked) [GSK1379715], for which the “%Inh” value stood at 0%.

Consider `O=S(=O)(c1ccc(-c2ccnc3[nH]ccc23)cc1)N1CCCC1` [GSK846226], for which the “%Inh” value is reported as 0%.

`Cc1ccc(NC(=O)Nc2cc(C(C)(C)C)nn2-c2ccccc2)cc1` [GSK1014915]: the “%Inh” value came to 0%.

As to `CN(C)CCN(C)C(=O)c1cc(-c2ccncc2)c(-c2ccc(Cl)c(O)c2)o1.Cl.Cl` [SB-710397], the “%Inh” value was found to be 0%.

`O=C(O)COc1ncnc2cc(-c3ccc4[nH]ncc4c3)sc12`: the “%Inh” value turned out to be 0%.

Take `Cc1cccc(-c2nc(C)cc(Nc3ccncc3)n2)n1` [GSK257997]: the “%Inh” value is recorded as 0%.

As for `O=C(Nc1n[nH]c2nc(-c3nccs3)c(Br)cc12)C1CC1` [SB-742251], the “%Inh” value is on record as 0%.

For `Nc1nc(-c2nccs2)c(-c2ccnc3ccccc23)s1` [GW693542], the “%Inh” value turned out to be 0%.

With `CC(C)(C)c1ccc(C(=O)Nc2cn3cc(-c4cccnc4)ccc3n2)cc1`, the “%Inh” value is listed as 0%.

As to `Cn1ccc2ncnc(Oc3ccc(NC(=O)Nc4ccccc4)cc3)c21`, the “%Inh” value was found to be 0%.

Turning to `Cl.c1ccc(-c2n[nH]cc2-c2ccnc(-c3ccc(CN4CCOCC4)cc3)c2)nc1` [GW776245], the “%Inh” value stood at 0%.

With `COc1cc2ncn(-c3cc(OCC4CCCO4)c(C(N)=O)s3)c2cc1OC` (centres unmarked) [GSK204607], the “%Inh” value is given as 0%.

For `COc1ccc(C2=C(Nc3cccc(C(=O)O)c3)C(=O)NC2=O)cc1` [SB-390765], the “%Inh” value is 28%.

As to `Fc1cc(Cl)ccc1Nc1ccnc2cc(-c3ccc(CN4CCCCC4)o3)ccc12` [GW560116], the “%Inh” value stood at 0%.

Take `O=c1cc(N2CCOCC2)nc2n(Cc3cccc(Cl)c3Cl)ccn12` [GSK2286295]: the “%Inh” value came out at 0%.

Regarding `O=C(Nc1ccccc1)Nc1cccc(Oc2ccc3nccn3n2)c1`, the “%Inh” value is 0%.

Regarding `Nc1ncnc2[nH]c(-c3ccccc3)nc12` [AH5015], the “%Inh” value was 7%.

For `Cc1cccc(-c2nc(-c3ccc(S(C)(=O)=O)cc3)sc2-c2ccnc(NCCc3ccccc3)c2)c1`, the “%Inh” value was 0%.

On to `O=C(Nc1n[nH]c2cc(-c3cccc(F)c3F)ccc12)C1CC1` [SB-733894], for which the “%Inh” value worked out at 23%.

Consider `CN1C(=O)C(Nc2ccc(Cl)c(C(=O)O)c2)=C(c2ccc(Cl)cc2)C1=O` [SB-404290], for which the “%Inh” value was 11%.

As for `Cn1cncc1-c1ccc2ncnc(Nc3ccc(OCc4ccccc4)cc3)c2c1` [GW320571], the “%Inh” value came out at 0%.

Take `Cn1ccc2ncnc(Oc3cccc(C(=O)Nc4ccccc4)c3)c21`: the “%Inh” value stood at 0%.

`Fc1cc(Cl)ccc1Nc1ccnc2cc(I)ccc12` [GW551191]: the “%Inh” value was 0%.

`COc1cc2ncnc(Nc3ccc4nc(-c5ccccc5)[nH]c4c3)c2cc1OC.Cl` [GW282450]: the “%Inh” value is given as 0%.

With `COc1cccc(-c2cc(-c3c[nH]nc3-c3ccccn3)ccn2)c1` [GW680338], the “%Inh” value worked out at 0%.

Consider `COc1ccc(CNC(=O)NC2CCN(c3ccnc(Nc4cc(OC)c(OC)c(OC)c4)n3)C2)cc1` (centres unmarked) [GSK1379748], for which the “%Inh” value was determined as 0%.
